# Experimental data published in PubChem BioAssay AID1159580 (chemical genetic matrix, 2015).
# Screen size: about 5,500 compounds; about 2,000 (36%) were called active. Inconclusive results (about 18%) are left out. Some of the results follow. Values without a mark were called inactive. Rule as the data show it: active = normalized growth mostly below about 0.91 (no sharp cut-off); inconclusive = no clear call, values can overlap the other calls; inactive = mostly above about 0.92.
# Test: chemical genetic growth profiling, strain panel (AID 1159580);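 also: tested at 20 µM; growth read once vehicle control cultures reached saturation at 30 °C; 1 = growth at the plate median or of vehicle wells; lower values mean less growth of the strain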
# Settings: growth OD
structure (smiles),measurement,setting,value
C[C@@H]1C[C@@H]([C@H](O)CC2CC(=O)NC(=O)C2)C(=O)[C@@H](C)C1,normalized growth,"S. cerevisiae deletion strains, locus YJR075W, strain HOC1, stronger effect = lower value",0.0698 (active)
same,normalized growth,"S. cerevisiae deletion strains, locus YKL009W, strain mrt4, stronger effect = lower value",0.0696 (active)
same,normalized growth,"S. cerevisiae deletion strains, locus YKL068W, stronger effect = lower value",0.0541 (active)
same,normalized growth,"S. cerevisiae deletion strains, locus YKL085W, strain MDH1 (second series), stronger effect = lower value",0.0512 (active)
same,normalized growth,"S. cerevisiae deletion strains, locus YKL085W, strain MDH1, stronger effect = lower value",0.0512 (active)
same,normalized growth,"S. cerevisiae deletion strains, locus YKL160W, strain elf1, stronger effect = lower value",0.0661 (active)
same,normalized growth,"S. cerevisiae deletion strains, locus YKL190W, strain CNB1, stronger effect = lower value",0.0498 (active)
same,normalized growth,"S. cerevisiae deletion strains, locus YKR001C, strain vps1, stronger effect = lower value",0.0635 (active)
same,normalized growth,"S. cerevisiae deletion strains, locus YKR026C, strain gcn3, stronger effect = lower value",0.0607 (active)
same,normalized growth,"S. cerevisiae deletion strains, locus YKR091W, strain srl3, stronger effect = lower value",0.0583 (active)
same,normalized growth,"S. cerevisiae deletion strains, locus YLL001W, strain dnm1, stronger effect = lower value",0.0597 (active)
same,normalized growth,"S. cerevisiae deletion strains, locus YLL026W, stronger effect = lower value",0.0551 (active)
same,normalized growth,"S. cerevisiae deletion strains, locus YLL041C, strain sdh2, stronger effect = lower value",0.0553 (active)
same,normalized growth,"S. cerevisiae deletion strains, locus YLR027C, strain aat2, stronger effect = lower value",0.0609 (active)
same,normalized growth,"S. cerevisiae deletion strains, locus YLR039C, strain RIC1, stronger effect = lower value",0.0922 (active)
same,normalized growth,"S. cerevisiae deletion strains, locus YLR058C, strain SHM2, stronger effect = lower value",0.041 (active)
same,normalized growth,"S. cerevisiae deletion strains, locus YLR102C, strain apc9, stronger effect = lower value",0.0592 (active)
same,normalized growth,"S. cerevisiae deletion strains, locus YLR113W, strain HOG1, stronger effect = lower value",0.12 (active)
same,normalized growth,"S. cerevisiae deletion strains, locus YLR221C, strain rsa3, stronger effect = lower value",0.0588 (active)
same,normalized growth,"S. cerevisiae deletion strains, locus YLR258W, strain gsy2, stronger effect = lower value",0.0568 (active)
same,normalized growth,"S. cerevisiae deletion strains, locus YLR262C, strain YPT6 (second series), stronger effect = lower value",0.0723 (active)
same,normalized growth,"S. cerevisiae deletion strains, locus YLR262C, strain YPT6, stronger effect = lower value",0.108 (active)
same,normalized growth,"S. cerevisiae deletion strains, locus YLR268W, strain sec22, stronger effect = lower value",0.0667 (active)
same,normalized growth,"S. cerevisiae deletion strains, locus YLR320W, strain mms22, stronger effect = lower value",0.0766 (active)
same,normalized growth,"S. cerevisiae deletion strains, locus YLR330W, strain CHS5, stronger effect = lower value",0.0515 (active)
same,normalized growth,"S. cerevisiae deletion strains, locus YLR342W, strain FKS1 (second series), stronger effect = lower value",0.0688 (active)
same,normalized growth,"S. cerevisiae deletion strains, locus YLR342W, strain FKS1, stronger effect = lower value",0.0659 (active)
same,normalized growth,"S. cerevisiae deletion strains, locus YLR357W, strain rsc2, stronger effect = lower value",0.119 (active)
same,normalized growth,"S. cerevisiae deletion strains, locus YLR370C, strain arc18, stronger effect = lower value",0.0598 (active)
same,normalized growth,"S. cerevisiae deletion strains, locus YLR371W, strain rom2, stronger effect = lower value",0.0594 (active)
same,normalized growth,"S. cerevisiae deletion strains, locus YLR384C, strain iki3, stronger effect = lower value",0.0596 (active)
same,normalized growth,"S. cerevisiae deletion strains, locus YLR418C, strain cdc73, stronger effect = lower value",0.0977 (active)
same,normalized growth,"S. cerevisiae deletion strains, locus YML016C, strain PPZ1, stronger effect = lower value",0.055 (active)
same,normalized growth,"S. cerevisiae deletion strains, locus YML032C, strain rad52, stronger effect = lower value",0.0671 (active)
same,normalized growth,"S. cerevisiae deletion strains, locus YML120C, strain ndi1, stronger effect = lower value",0.0554 (active)
same,normalized growth,"S. cerevisiae deletion strains, locus YML124C, strain tub3, stronger effect = lower value",0.0568 (active)
same,normalized growth,"S. cerevisiae deletion strains, locus YMR058W, strain fet3, stronger effect = lower value",0.0596 (active)
same,normalized growth,"S. cerevisiae deletion strains, locus YMR078C, strain ctf18, stronger effect = lower value",0.0691 (active)
same,normalized growth,"S. cerevisiae deletion strains, locus YMR125W, strain sto1, stronger effect = lower value",0.0765 (active)
same,normalized growth,"S. cerevisiae deletion strains, locus YMR129W, stronger effect = lower value",0.0549 (active)
same,normalized growth,"S. cerevisiae deletion strains, locus YMR205C, strain PFK2, stronger effect = lower value",0.0823 (active)
same,normalized growth,"S. cerevisiae deletion strains, locus YMR223W, strain ubp8, stronger effect = lower value",0.065 (active)
same,normalized growth,"S. cerevisiae deletion strains, locus YMR231W, strain pep5, stronger effect = lower value",0.0689 (active)
same,normalized growth,"S. cerevisiae deletion strains, locus YMR263W, strain SAP30, stronger effect = lower value",0.0637 (active)
same,normalized growth,"S. cerevisiae deletion strains, locus YMR307W, strain GAS1, stronger effect = lower value",0.121 (active)
same,normalized growth,"S. cerevisiae deletion strains, locus YNL067W, strain RPL9B, stronger effect = lower value",0.0574 (active)
same,normalized growth,"S. cerevisiae deletion strains, locus YNL071W, strain lat1, stronger effect = lower value",0.0587 (active)
same,normalized growth,"S. cerevisiae deletion strains, locus YNL128W, strain TEP1, stronger effect = lower value",0.0594 (active)
same,normalized growth,"S. cerevisiae deletion strains, locus YNL153C, strain GIM3, stronger effect = lower value",0.0488 (active)
same,normalized growth,"S. cerevisiae deletion strains, locus YNL183C, strain NPR1, stronger effect = lower value",-0.00319 (active)
same,normalized growth,"S. cerevisiae deletion strains, locus YNL209W, strain ssb2, stronger effect = lower value",0.0566 (active)
same,normalized growth,"S. cerevisiae deletion strains, locus YNL233W, strain BNI4, stronger effect = lower value",0.0543 (active)
same,normalized growth,"S. cerevisiae deletion strains, locus YNL248C, strain rpa49, stronger effect = lower value",0.0754 (active)
same,normalized growth,"S. cerevisiae deletion strains, locus YNL250W, strain rad50, stronger effect = lower value",0.0626 (active)
same,normalized growth,"S. cerevisiae deletion strains, locus YNL271C, strain bni1, stronger effect = lower value",0.0609 (active)
same,normalized growth,"S. cerevisiae deletion strains, locus YNL298W, strain CLA4, stronger effect = lower value",0.0597 (active)
same,normalized growth,"S. cerevisiae deletion strains, locus YNL307C, strain MCK1, stronger effect = lower value",0.0682 (active)
same,normalized growth,"S. cerevisiae deletion strains, locus YNL322C, strain KRE1 (second series), stronger effect = lower value",0.0709 (active)
same,normalized growth,"S. cerevisiae deletion strains, locus YNL322C, strain KRE1, stronger effect = lower value",0.0498 (active)
same,normalized growth,"S. cerevisiae deletion strains, locus YNR049C, strain mso1, stronger effect = lower value",0.0539 (active)
same,normalized growth,"S. cerevisiae deletion strains, locus YNR052C, strain pop2, stronger effect = lower value",0.0603 (active)
same,normalized growth,"S. cerevisiae deletion strains, locus YOL006C, strain TOP1, stronger effect = lower value",0.0855 (active)
same,normalized growth,"S. cerevisiae deletion strains, locus YOL012C, strain htz1",0.234
same,normalized growth,"S. cerevisiae deletion strains, locus YOL147C, strain pex11, stronger effect = lower value",0.0565 (active)
same,normalized growth,"S. cerevisiae deletion strains, locus YOR001W, strain rrp6, stronger effect = lower value",0.0676 (active)
same,normalized growth,"S. cerevisiae deletion strains, locus YOR061W, strain CKA2, stronger effect = lower value",0.0412 (active)
same,normalized growth,"S. cerevisiae deletion strains, locus YOR069W, strain VPS5, stronger effect = lower value",0.0494 (active)
same,normalized growth,"S. cerevisiae deletion strains, locus YOR070C, strain gyp1, stronger effect = lower value",0.056 (active)
same,normalized growth,"S. cerevisiae deletion strains, locus YOR080W, strain dia2, stronger effect = lower value",0.0619 (active)
same,normalized growth,"S. cerevisiae deletion strains, locus YOR083W, strain WHI5, stronger effect = lower value",0.0654 (active)
same,normalized growth,"S. cerevisiae deletion strains, locus YOR106W, strain vam3, stronger effect = lower value",0.0681 (active)
same,normalized growth,"S. cerevisiae deletion strains, locus YOR136W, strain idh2, stronger effect = lower value",0.0689 (active)
same,normalized growth,"S. cerevisiae deletion strains, locus YOR144C, strain elg1, stronger effect = lower value",0.0565 (active)
same,normalized growth,"S. cerevisiae deletion strains, locus YOR184W, strain ser1, stronger effect = lower value",0.0727 (active)
same,normalized growth,"S. cerevisiae deletion strains, locus YOR231W, strain MKK1, stronger effect = lower value",0.111 (active)
same,normalized growth,"S. cerevisiae deletion strains, locus YOR265W, strain rbl2, stronger effect = lower value",0.0548 (active)
same,normalized growth,"S. cerevisiae deletion strains, locus YOR270C, strain vph1, stronger effect = lower value",0.1 (active)
same,normalized growth,"S. cerevisiae deletion strains, locus YOR290C, strain snf2, stronger effect = lower value",0.0637 (active)
same,normalized growth,"S. cerevisiae deletion strains, locus YOR316C, strain cot1, stronger effect = lower value",0.0575 (active)
same,normalized growth,"S. cerevisiae deletion strains, locus YPL051W, strain arl3, stronger effect = lower value",0.0621 (active)
same,normalized growth,"S. cerevisiae deletion strains, locus YPL055C, strain LGE1, stronger effect = lower value",0.0743 (active)
same,normalized growth,"S. cerevisiae deletion strains, locus YPL078C, strain atp4, stronger effect = lower value",0.0696 (active)
same,normalized growth,"S. cerevisiae deletion strains, locus YPL106C, strain sse1, stronger effect = lower value",0.0938 (active)
same,normalized growth,"S. cerevisiae deletion strains, locus YPL240C, strain hsp82, stronger effect = lower value",0.0556 (active)
same,normalized growth,"S. cerevisiae deletion strains, locus YPL241C, strain CIN2, stronger effect = lower value",0.0514 (active)
same,normalized growth,"S. cerevisiae deletion strains, locus YPL256C, strain CLN2, stronger effect = lower value",0.112 (active)
same,normalized growth,"S. cerevisiae deletion strains, locus YPR119W, strain clb2, stronger effect = lower value",0.0611 (active)
same,normalized growth,"S. cerevisiae deletion strains, locus YPR141C, strain kar3, stronger effect = lower value",0.0644 (active)
same,normalized growth,"S. cerevisiae deletion strains, locus YPR163C, strain tif3, stronger effect = lower value",0.0667 (active)
same,normalized growth,"S. cerevisiae deletion strains, locus YPR167C, strain met16, stronger effect = lower value",0.0591 (active)
same,normalized growth,"S. cerevisiae deletion strains, strain wtn01, stronger effect = lower value",0.0603 (active)
same,normalized growth,"S. cerevisiae strains, strain wild type, stronger effect = lower value",0.0494 (active)
